Source: PubChem BioAssay
Vif-A3F inh: Vif-A3F binding inhibition; AID 602313; Potency, µM (titrated, usually from 46.1 µM); HeLa A3F-eYFP + Vif (tagged APOBEC3F with the HIV-1 protein that degrades it), YFP fluorescence increase; actives 0.2% (n = 390,000); note: nearly all actives have a fitted effect of over 65% in size
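HeLa cells stably expressing A3F-eYFP plus Vif, plated and incubated overnight at 37 deg C, then exposed to compounds overnight at 37 deg C. Blocked degradation read as raised yellow fluorescence (Ex 488/Em 500-530).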
Epigenetic derep: derepresses silenced GFP reporter in murine cells | murine LDR cells, GFP reporter derepression, 30 h | AID 1865 | actives 0.2% (n = 280,000) | Potency, µM (series often up to 53.9 µM), hits mostly activators; note: nearly all actives have a fitted effect of over 60% in size
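Murine LDR cells bearing a silenced CMV-driven GFP reporter were exposed to compound for 30 h at 37 C. After PBS washes, GFP-positive cells (20-120 um objects) counted by laser-scanning microplate cytometry.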
Vif-APOBEC3G blk: blocks the Vif interaction with human APOBEC3G; actives 0.076% (n = 410,000); Q9HC16; HeLa A3G-eYFP + Vif (tagged APOBEC3G with the HIV-1 protein that degrades it), YFP fluorescence, overnight; Potency, µM (top dose mostly 46.1 µM), most hits filed as inhibitors; note: nearly all actives have a fitted effect of over 60% in size
Target sequence (Q9HC16 whole entry, looked up): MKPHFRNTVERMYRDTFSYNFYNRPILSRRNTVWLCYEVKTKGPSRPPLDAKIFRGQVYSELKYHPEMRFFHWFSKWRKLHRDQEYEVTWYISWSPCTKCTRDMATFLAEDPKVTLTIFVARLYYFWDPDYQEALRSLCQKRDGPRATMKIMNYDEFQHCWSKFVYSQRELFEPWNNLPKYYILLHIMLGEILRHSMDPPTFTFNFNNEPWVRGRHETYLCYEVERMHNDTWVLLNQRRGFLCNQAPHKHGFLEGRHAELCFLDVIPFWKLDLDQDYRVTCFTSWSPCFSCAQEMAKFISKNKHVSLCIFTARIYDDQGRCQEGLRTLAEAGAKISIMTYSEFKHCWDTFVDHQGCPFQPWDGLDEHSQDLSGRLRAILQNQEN
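HeLa cells stably expressing Vif and C-terminally eYFP-tagged A3G, seeded overnight at 37 deg C, then exposed to compound by pintool overnight at 37 deg C. Rise in yellow fluorescence (Ex 488/Em 500-530, Acumen) marks blocked Vif-driven A3G degradation.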
A number is an active result. Rows were chosen to be rich in hits. Some 0.34% of all compounds tested hit in one or more screens of this group. Calls come from the whole dose curve; as a rule, active = well fitted curve in the direction sought with a large enough effect; inconclusive = small, poorly fitted or top-dose-only effect, or another doubt; inactive = no such curve, though single readings can be large; an effect the other way counts as inactive or inconclusive.

Screening Cn1cc(CCCC(=O)NCc2ccccc2Cl)c2ccccc21 returned Vif-A3F inh inactive, Epigenetic derep inactive and Vif-APOBEC3G blk inactive.
For O=C(C[n+]1cc(Br)cc(Br)c1)c1ccc(I)cc1 the results were Vif-APOBEC3G blk inactive.
Screening CN1CCc2c(sc(NC(=O)c3ccc(S(=O)(=O)N4CCCC4)cc3)c2C(N)=O)C1 returned Vif-A3F inh inactive and Vif-APOBEC3G blk inactive.
For O=C1NC(=S)S/C1=C/c1ccc(N2CCOCC2)o1 the results were Vif-A3F inh inactive, Epigenetic derep inactive and Vif-APOBEC3G blk 11µM.
CC1CC=CC2C1C(=O)N(Cc1ccccc1)C2c1ccc(-c2ccoc2)cc1F (centres undefined) was read as Vif-APOBEC3G blk inactive.
COc1ccc(C(=O)Nc2ccc3nc(N4CCC(C)CC4)cc(C)c3c2)cc1 was read as Vif-A3F inh inactive, Epigenetic derep inconclusive and Vif-APOBEC3G blk inactive.
`CN1C(=O)c2ccc(N3CCCC3)cc2C1=O` gave Vif-A3F inh inactive, Epigenetic derep inactive and Vif-APOBEC3G blk inactive.
Screening C#CCN1C(=O)S/C(=C\c2ccc(-c3ccc(C(=O)O)cc3C)o2)C1=O returned Vif-A3F inh inactive and Vif-APOBEC3G blk inactive.
For CC[n+]1c(/C=C2/C=C(C)CC(C)C2)sc2ccccc21 (centres undefined) the results were Vif-A3F inh inactive, Epigenetic derep inactive and Vif-APOBEC3G blk inactive.
O=c1c2ccc([N+](=O)[O-])c3cccc(c32)c2nc3ccccc3n12 was read as Epigenetic derep inactive.
Screening Cc1c2ccccc2nc2c(F)c(N(C)C)c(F)c(F)c12 returned Vif-A3F inh 25.1µM, Epigenetic derep inactive and Vif-APOBEC3G blk inconclusive.
`CSC1=NSC2=NC(=O)/C(=C\c3coc4ccccc4c3=O)C(=N)N12` gave Vif-A3F inh inconclusive, Epigenetic derep inactive and Vif-APOBEC3G blk inconclusive.
`CC(Nc1oc(-c2ccc(COc3ccccc3)o2)nc1C#N)c1ccccc1` (centres undefined) gave Vif-A3F inh 10µM, Epigenetic derep inactive and Vif-APOBEC3G blk inactive.
`COc1ccc(S(=O)(=O)Nc2ccccc2-c2nc3ccccc3[nH]c2=O)cc1` gave Vif-A3F inh 3.5µM and Vif-APOBEC3G blk inconclusive.
N#Cc1c(C(F)(F)F)cc(-c2cccs2)nc1SCC(=O)Nc1cccc(Cl)c1 was read as Vif-A3F inh inconclusive, Epigenetic derep inactive and Vif-APOBEC3G blk inactive.
For O=[N+]([O-])c1cc(O)c2ncccc2c1 the results were Vif-A3F inh inactive, Epigenetic derep inconclusive and Vif-APOBEC3G blk 11µM.
For COc1cccc(/C=N/n2c(C3CCCCC3)n[nH]c2=S)c1 the results were Vif-A3F inh inactive and Vif-APOBEC3G blk 7.1µM.
Screening Cc1c(N(C)C)nc2ccccc2c1N returned Vif-A3F inh inactive, Epigenetic derep inactive and Vif-APOBEC3G blk inactive.
For CN(C)c1ccc(C=Cc2cnccn2)cc1 the results were Vif-A3F inh inactive and Vif-APOBEC3G blk inactive.
`O=C1c2ccccc2NC(c2cc(Br)c3c(c2)OCO3)N1Cc1ccco1` (centres undefined) gave Vif-APOBEC3G blk inactive.
For O=C1NC(=S)N/C1=C\c1ccc(N2CCOCC2)cc1 the results were Vif-A3F inh inactive, Epigenetic derep inactive and Vif-APOBEC3G blk inactive.
`O=c1[nH]c(/C=C/c2ccc(Br)cc2)nc2ccccc12` gave Vif-A3F inh inactive and Vif-APOBEC3G blk inactive.
For Cc1cccc2c(C(O)c3c[nH]c4c(C)cccc34)c[nH]c12 the results were Vif-APOBEC3G blk inactive.
For O=c1[nH]c2ccc([N+](=O)[O-])cc2nc1/C=C(\O)c1ccccc1 the results were Vif-A3F inh inconclusive, Epigenetic derep 6.31µM and Vif-APOBEC3G blk inactive.
For Cc1cccc(N2CCN(C(=O)CCCn3c(=O)[nH]c4ccsc4c3=O)CC2)c1C the results were Vif-A3F inh inactive, Epigenetic derep inactive and Vif-APOBEC3G blk inactive.
`O=c1cc(-c2ccc(O)cc2)oc2cc(O[C@@H]3O[C@H](CO)[C@H](O)[C@H](O)[C@H]3O)cc(O)c12` gave Vif-APOBEC3G blk inactive.
For CC1=Nc2ccccc2/C1=C/c1sc(=N)n(-c2nccs2)c1O the results were Vif-A3F inh inconclusive, Epigenetic derep inconclusive and Vif-APOBEC3G blk 13µM.
Cc1cc(/C=C2\SC(=S)N(C)C2=O)c(C)n1-c1ccc(O)cc1 was read as Vif-A3F inh 25.1µM, Epigenetic derep inconclusive and Vif-APOBEC3G blk inconclusive.
`COc1cccc(N2CCN(Cc3nc4scc(-c5ccccc5)c4c(=O)[nH]3)CC2)c1` gave Vif-A3F inh inactive, Epigenetic derep inactive and Vif-APOBEC3G blk 8.9µM.
Screening CCOC(=O)Cc1csc(NC(=O)c2sc3nc4c(C)cc(C)cc4cc3c2N)n1 returned Vif-A3F inh 25µM, Epigenetic derep inconclusive and Vif-APOBEC3G blk inconclusive.
`Cc1ccc(C2C=C(c3ccccc3OC(F)F)Nc3ncnn32)cc1` (centres undefined) gave Vif-A3F inh inactive, Epigenetic derep inactive and Vif-APOBEC3G blk inactive.
For COc1ccccc1OC(C)C(=O)Nc1ccc(-c2nc3ccccc3s2)cc1 (centres undefined) the results were Vif-A3F inh inconclusive, Epigenetic derep 35µM and Vif-APOBEC3G blk inactive.
For CN(C)c1ccc(/C=C\C=C/c2ccnc3ccccc23)cc1 the results were Vif-APOBEC3G blk inactive.
For O=[N+]([O-])c1ccc(C2=NN(c3ccccc3)C(c3ccco3)C2)cc1 (centres undefined) the results were Vif-A3F inh inactive, Epigenetic derep 2µM and Vif-APOBEC3G blk inconclusive.
C/C(=N/NC(N)=S)c1ccc(Br)s1 was read as Vif-A3F inh 11.2µM, Epigenetic derep inconclusive and Vif-APOBEC3G blk inactive.
For O=C(CC1Oc2ccccc2NC1=O)NCc1ccccc1 (centres undefined) the results were Vif-A3F inh inactive, Epigenetic derep inactive and Vif-APOBEC3G blk inactive.
`Cn1c(/C=C/c2ccc([N+](=O)[O-])o2)nc2ccccc2c1=O` gave Vif-A3F inh 11.2µM, Epigenetic derep inconclusive and Vif-APOBEC3G blk 2.82µM.
For N#C/C(=C\c1ccc(O)cc1)c1nc2ccccc2o1 the results were Vif-A3F inh inconclusive, Epigenetic derep inactive and Vif-APOBEC3G blk inconclusive.
`COc1cccc(N2CCN(C(=O)c3ccc(CS(=O)c4cccc(Cl)c4)o3)CC2)c1` (centres undefined) gave Vif-A3F inh inactive, Epigenetic derep inactive and Vif-APOBEC3G blk inconclusive.
For CCN1C(=O)/C(=C2/Sc3ccc(OC)cc3N2C)SC1=Nc1ccc(OC)cc1 the results were Vif-A3F inh inactive, Epigenetic derep inactive and Vif-APOBEC3G blk inactive.
Nc1nc(N)c(-c2ccccc2)s1 was read as Vif-APOBEC3G blk inactive.
Screening COc1ccccc1N=Nc1ccc(O)c2ncccc12 returned Vif-A3F inh inactive and Vif-APOBEC3G blk inactive.
Screening CCC(C)n1c(NC(=O)c2ccccc2)c(C#N)c2nc3ccccc3nc21 (centres undefined) returned Vif-A3F inh 32µM, Epigenetic derep 20µM and Vif-APOBEC3G blk inconclusive.
Cc1sc2ccccc2[n+]1CCC[n+]1c(C)sc2ccccc21 was read as Vif-APOBEC3G blk inactive.
Screening COc1cccc(-c2nccc(-n3ccnc3)n2)c1 returned Epigenetic derep inactive.
